# Data from paper PMC4552634, “A New Set of Chemical Starting Points with Plasmodium falciparum Transmission-Blocking Potential for Antimalarial Drug Discovery” (PLoS ONE, 2015).
# Hit rate of the full screen: of about 13,000 compounds, about 3,200 (25%) showed an effect of 50% or more. Some of the results follow.
# Test system: P. falciparum stage V gametocytes
# Design: BacTiter-Glo ATP luminescence viability of purified stage V gametocytes in 384-well plates, per cent inhibition versus DMSO
# Conditions: 48 h, 5 µM; inhibitor
row,SMILES,% Inhibition [%]
1,Cn1c(NC(=O)C2CCC(CNC(=O)c3ccc(O)c(-c4ccc(Cl)c(Cl)c4)c3)CC2)nc2ccccc21 (stereo not drawn) [TCMDC-140897],13.96
2,Cc1cc(N[C@@H](Cc2ccccc2)C(=O)NCc2cccc(F)c2)nc(NCCc2ccc(F)cc2)n1 [TCMDC-134785],98.48
3,CC(Sc1nc2sccc2c(=O)n1C)C(=O)Nc1ccc2c(c1)OCO2 (stereo not drawn) [TCMDC-125026],100.7
4,CN1CCC(NCc2ccc(S(=O)(=O)Nc3ccc(Oc4cccc(Cl)c4)cc3)cc2)CC1 [TCMDC-136201],14.91
5,Cc1nc(N)nc(N)c1-c1cc(Cl)c(N)c(Cl)c1 [TCMDC-137386],-88.48
6,CC(=O)Nc1ccc(C(=O)Nc2cccc(-c3cccc(-c4nc5ccccc5[nH]4)c3)c2)cn1 [TCMDC-136820],6.09
7,COc1ccc(-n2cc(C(=O)c3cc(Br)ccc3O)cc(C#N)c2=O)cc1Cl [TCMDC-124524],13.45
8,Cc1[nH]c2c(C)cccc2c1C1CCN(CCC2CCN(C(=O)/C=C/c3ccc(Cl)c(Cl)c3)CC2)CC1 [TCMDC-139803],38.01
9,Cc1cc(N(C)C)nc(Nc2ccc(NC(=O)c3cccc(F)c3)cc2)n1 [TCMDC-124724],10.45
10,NC(N)=NN=CC(=O)Nc1cccc(C(F)(F)F)c1 [TCMDC-137563],10.63
11,Cc1noc(C)c1CN1Cc2ccccc2OC2(CCN(Cc3c[nH]c4cnccc34)CC2)C1 [TCMDC-133381],19.56
12,Cc1cc(NC(=O)c2ccc(S(=O)(=O)N(Cc3ccccc3)C(C)C)cc2)no1 [TCMDC-123547],-7.124
13,O=S(=O)(NCCN1CCCC1)c1ccc(-c2ccc(CN3Cc4ccccc4C3)cc2)s1 [TCMDC-132286],9.199
14,CN(C)Cc1ccc(-c2cccc(NC(=O)c3ccc(Cl)cc3)c2)cc1 [TCMDC-132632],4.982
15,COc1cccc2cc(C(=O)N[C@@H](CC(C)C)C(=O)N[C@H](C=NNC(=O)OC(C)(C)C)Cc3ccccc3)oc12 [TCMDC-136073],-20.59
16,COc1ccc(CC(C)CON2C(N)=NC(N)=NC2(C)C)cc1 (stereo not drawn) [TCMDC-131722],5.106
17,COc1cc(F)c2ncc(Cl)c(CCN3CCC(NCc4ccc5c(c4)NC(=O)CO5)CC3)c2c1 [TCMDC-135623],24.82
18,N[C@@H](CCNC1CCN(c2cccc(C(F)(F)F)c2)CC1)Cc1ccc(F)c(F)c1 [TCMDC-132301],119.6
